From PubChem BioAssay AID504834 (National Center for Advancing Translational Sciences (NCATS), 2011)
Among all 320,000 compounds or so, about 22,000 (6.9%) were called active. Not shown: some 27% with an inconclusive outcome. The entries come from a sample that favours actives as a whole. Where a call stands in place of a potency, no number is given. Values without a mark were called inactive. Calls come from the whole dose curve; as a rule, active = well fitted inhibition curve with a large enough effect; inconclusive = small, poorly fitted or top-dose-only effect, or another doubt; inactive = no such curve, though single readings can be large or run the other way.

Assay: Primary qHTS for delayed death inhibitors of the malarial parasite plastid, 96 hour incubation
Conditions: P. falciparum luciferase reporter growth; series mostly up to 28.7 µM
How it was run: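 Delayed-death screen, second-generation endpoint: infected erythrocytes, 2% hematocrit, 0.05% parasitemia final; 96 hours at 37 C, 5% CO2; luciferase detection reagent; luminescence decrease equals reduced growth.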
Potency is the fitted concentration of half-maximal effect.

| SMILES | Potency | activity change, negative = inhibition |
| --- | --- | --- |
| C/C(Cc1ccccc1)=N\NC(=O)CNC(=O)c1ccccc1Cl | inactive | – |
| CN(C)c1ccc(N/C=C/C(=O)C(F)(F)F)cc1 | 6.57 µM (active) | – |
| O=C(Nc1ccc(F)cc1)c1ccc(S(=O)(=O)NCc2cccnc2)cc1 | inactive | – |
| O=S(=O)(NC1CC2CCC1C2)c1ccc(Cl)cc1 (stereo unspecified) | inactive | – |
| O=C(Nc1ccc2c(c1)OCCO2)C(c1ccc(F)cc1)N1CCCCC1 (stereo unspecified) | 8.28 µM (active) | – |
| O=S(=O)(Nc1cccc(-n2cnnn2)c1)c1cnc(Cl)c(Cl)c1 | inactive | – |
| COc1ccc(C2=NN(C(=O)c3ccccc3C(=O)O)C(c3ccccc3O)C2)cc1 (stereo unspecified) | inactive | – |
| CCC(CC)c1nnc(NC(=O)C2=COCCO2)s1 | inactive | – |
| CC(=O)NS(=O)(=O)c1ccc(NC(=O)/C=C/c2ccccc2Cl)cc1 | inactive | – |
| Cc1ccc(S(=O)(=O)N2CC(=O)Nc3ccccc32)cc1C | 13.1 µM (active) | – |
| Fc1ccc(/C=N/n2c(COc3ccccc3)n[nH]c2=S)cc1 | inactive | – |
| CCOCCCNC(=O)c1cn(CC(C)C)c(=O)c2c1c1ccccc1n2C | inactive | – |
| CNc1ccc([N+](=O)[O-])cc1C(=O)O | inactive | – |
| CSc1ccc(C(=O)C2CCCN(C(=O)c3ccc(C)nc3)C2)cc1 (stereo unspecified) | inactive | – |
| CCOC(=O)CC(=O)CSc1nc(-c2ccccc2)cc(-c2ccc(Cl)cc2)c1C#N | 7.38 µM (active) | – |
| Cc1ccc(S(=O)(=O)N2CCN(C(=O)N3CCOCC3)CC2)c(C)c1 | inactive | – |
| COc1ccc(C)cc1Nc1nc(-c2c(C)[nH]c3ccccc23)cs1 | inactive | – |
| Cc1c(CCC(=O)O)c(=O)oc2c(C)c(OCc3ccccc3Cl)ccc12 | inactive | – |
| CCOC(=O)c1nnn(-c2nonc2OC)c1-c1ccccc1 | inactive | – |
| COc1ccc(/C=N/Nc2cc(N3CCOCC3)nc(C)n2)c(OC)c1 | inactive | – |
| CCOC(=O)CNc1nc(Cl)nc(Nc2ccc(OC)cc2OC)n1 | inactive | – |
| Cc1c(Cl)cccc1NC(=O)CCC(=O)N/N=C/c1ccco1 | inactive | – |
| COc1ccc(-c2nnc(SCC(=O)c3cccs3)o2)c(OC)c1 | inactive | – |
| COc1ccccc1C(=O)Nc1ccc(OCc2nnc3c4ccccc4c(C)nn23)cc1 | 9.28 µM (active) | – |
| O=C(O)c1ccccc1OCc1ccccc1Cl | inactive | – |
| CCCCN(C(=O)C1=NN(c2cc(C)ccc2C)C(=O)CC1)c1c(N)n(CCC)c(=O)[nH]c1=O | inactive | – |

| SMILES | Potency | activity change, negative = inhibition |
| --- | --- | --- |
| Cc1csc2nc(O)c(C(=O)NCCN3CCOCC3)c(=O)n12 | inactive | – |
| COc1cc(C2C(C(=O)Nc3ccccc3OC)=C(C)Nc3ncnn32)ccc1O (stereo unspecified) | inactive | – |
| Cc1onc(-c2ccc(Cl)cc2)c1-c1ccnn1S(=O)(=O)c1ccc(Cl)cc1 | 1.17 µM (active) | – |
| CC(=O)c1c(N2CCOCC2)nc(=S)n(-c2cc(C)ccc2C)c1C | inactive | – |
| CCC1=Nc2cc(C(=O)NCCCN3CCOCC3)ccc2Sc2ccc(Br)cc21 | inactive | – |
| O=C(COC(=O)c1ccc(F)cc1)NCCCc1ccccc1 | inactive | – |
| COC(=O)c1c(C)[nH]c(C(=O)NCCc2ccc(S(N)(=O)=O)cc2)c1C | inactive | – |
| Cc1ccc(S(=O)(=O)CC(=O)Nc2sc(C)c(C)c2C(N)=O)cc1 | inactive | – |
| CCOC(=O)c1c(C)[nH]c2c1-c1ccccc1C(=O)C2=O | 1.47 µM (active) | – |
| CCCCNC(=O)CCn1nc(-c2ccc(Cl)cc2)ccc1=O | inactive | – |
| N#Cc1c(-c2ccccc2)cc(-c2ccccc2)nc1SCC(=O)O | inactive | – |
| COc1ccc(Nc2ncnc3sc(C)cc23)cc1 | inactive | – |
| O=C(NCCSCc1ccccc1)c1ccc(Cl)c(S(=O)(=O)N2CCOCC2)c1 | 11.7 µM (active) | – |
| O=C(COC(=O)c1cc(S(=O)(=O)N2CCOCC2)ccc1Cl)NCCc1ccccc1 | inactive | – |
| Cc1cc(=O)[nH]c(N/N=C/c2ccc3c(c2)OCCO3)n1 | inactive | – |
| O=C(O)CCn1c(O)c(C=C2N=c3ccccc3=N2)sc1=S | 4.65 µM (active) | – |
| O=C(CNC(=O)c1ccc2ccccc2c1)Nc1ncccc1O | inactive | – |
| CCN(CC)C(=O)c1ccc(O)c(OC)c1 | inactive | – |
| CCOC(=O)CN1CC23C=CC(O2)C(C(=O)Nc2ccc(F)cc2)C3C1=O (stereo unspecified) | inactive | – |
| COc1ccc(-c2cn[nH]c2-c2ccc(OC)cc2)cc1 | inactive | – |
| CCCc1cc(=O)[nH]c(SCC(=O)c2c(N)n(CC(C)C)c(=O)n(C)c2=O)n1 | inactive | – |
| CCOC(=O)C1(CCOc2ccccc2)CCN(C(=O)c2cncs2)CC1 | 9.28 µM (active) | – |
| COc1ccc(N2CCN(C(=O)CN3C(=O)COc4ccccc43)CC2)cc1 | inactive | – |
| CCOC(=O)C(C)Sc1nc2ccccc2c(=O)n1CC1CCCCC1 (stereo unspecified) | 11.7 µM (active) | – |
| COc1ccccc1C(=O)NNC(=O)CCN1C(=O)/C(=C\c2ccccc2)SC1=S | inactive | – |
| COc1cccc2c(=O)n(CC(=O)N3CCCCCC3)ccc12 | inactive | – |

| SMILES | Potency | activity change, negative = inhibition |
| --- | --- | --- |
| CC1CCCCN1C(=O)Cn1c(=O)oc2cc(S(=O)(=O)N3CCCCC3)ccc21 (stereo unspecified) | inactive | – |
| CC1CC(C)(C)CC2(C1)NC(=O)N(CC(=O)Nc1nccs1)C2=O (stereo unspecified) | inactive | – |
| CC(NC(=S)Nc1ccc(S(N)(=O)=O)cc1)c1ccc2c(c1)OCO2 (stereo unspecified) | 4.65 µM (active) | – |
| CCOc1ccc(C(=O)Nc2ccc(S(=O)(=O)Nc3cc(C)on3)cc2)cc1 | 2.94 µM (active) | – |
| CCCCn1c(SCc2ncc(-c3ccccc3)o2)nc2cc(S(N)(=O)=O)ccc21 | 14.7 µM (active) | – |
| CCc1ccc(Nc2n[n+](-c3ccccc3)c(-c3cccc(Cl)c3Cl)s2)cc1 | 3.7 µM (active) | – |
| COc1ccc(C(CNC(=O)c2ccc(S(=O)(=O)Nc3ccccc3F)cc2)N(C)C)cc1 (stereo unspecified) | inactive | – |
| CCOc1ccc(N2C(=O)CSC2=NC#N)cc1 | inactive | – |
| O=C(NCc1ccc2c(c1)OCO2)C(=O)NCC1OCCN1S(=O)(=O)c1ccc(F)cc1 (stereo unspecified) | inactive | – |
| Cc1ccc(S(=O)(=O)Nc2nc(CN3CCOCC3)nc3sc(C)c(C)c23)cc1 | inactive | – |
| Cc1cc(OC(=O)c2ccc(OC(C)C)cc2)c([N+](=O)[O-])c(=O)[nH]1 | inactive | – |
| COc1cccc(NC(=O)COC(=O)/C=C/c2ccco2)c1 | inactive | – |
| Brc1ccccc1C1Nc2cccc3cccc(c23)N1 | inactive | – |
| CCOC(=O)COc1ccc(Cl)cc1C1NC(=O)NC(C)=C1C(C)=O (stereo unspecified) | inactive | – |
| COCCN(C(=O)COC(=O)Cc1cccc(OC)c1)c1c(N)n(Cc2ccccc2)c(=O)[nH]c1=O | inactive | – |
| O=C(Nc1ccc(S(=O)(=O)Nc2ncccn2)cc1)C12CC3CC(CC(C3)C1)C2 | inactive | – |
| O=C(CNS(=O)(=O)c1ccccc1)N1CCN(C(=O)c2ccco2)CC1 | inactive | – |
| CCc1nnc(NC(=O)/C=C/c2ccc(C)o2)s1 | 10.4 µM (active) | – |
| Cc1cccn2c(=O)c3cc(C#N)c(=O)n(CCCN4CCOCC4)c3nc12 | 2.62 µM (active) | – |
| COc1cc2c(cc1OC)CC(=O)N(CCCN(C)C[C@H]1Cc3cc(OC)c(OC)cc31)CC2 | inactive | – |
| CCOC(=O)c1ccccc1NS(=O)(=O)c1ccc(OC)cc1 | inactive | – |
| Cc1ccc(S(=O)(=O)n2cccc2CO)cc1 | inactive | – |
| COC(=O)c1ccc(COC(=O)c2c(C)nn(Cc3ccccc3Cl)c2Cl)o1 | inactive | – |
| O=C(CCCN1C(=O)/C(=C/c2ccccc2)SC1=S)Nc1ccc(O)cc1 | – | -3.08% [at 5.75 µM] |
| O=C(NCCc1c[nH]c2ccccc12)c1cc2ccccc2oc1=O | inactive | – |
| COc1ccnc2c1c(=O)n(Cc1cccc(F)c1)c(=O)n2C | inactive | – |

| SMILES | Potency | activity change, negative = inhibition |
| --- | --- | --- |
| CCOc1ccc(C(=O)NC2CCN(S(=O)(=O)CC)CC2)cc1 | 2.33 µM (active) | – |
| Cc1ccccc1Cn1c2ccccc2c2cnn(CC(=O)NCc3ccco3)c(=O)c21 | inactive | – |
| COCCCNC(=O)CN1C(=O)CSc2ccc(S(=O)(=O)N3CCOCC3)cc21 | inactive | – |
| O=C(NCc1ccc(F)cc1)C1CCN(C(=O)Nc2ccc(F)cc2)CC1 | inactive | – |
| Cc1ccc2c(c1)N(CC(=O)NCCc1ccc(Cl)cc1)C(=O)c1cccnc1O2 | 10.4 µM (active) | – |
| COc1cccc(CNC(=O)C(=O)NCCC2CCCCN2S(=O)(=O)c2ccc(C)cc2)c1 (stereo unspecified) | 10.4 µM (active) | – |
| CCOC(=O)C1CCN(C(=O)COC(=O)C2CCN(S(=O)(=O)c3ccc4c(c3)OCCO4)CC2)CC1 | inactive | – |
| Cc1cc(C(=O)OCC(=O)Nc2nccs2)c2ccccc2n1 | inactive | – |
| CN(CC(=O)NC(=O)Nc1ccccc1F)Cc1ccccc1 | inactive | – |
| CCOC(=O)c1[nH]c2c(c1C)C(=O)CC(c1ccc(N(C)C)cc1)C2 (stereo unspecified) | inactive | – |
| O=C(NCCCc1ccccc1)C1CCC(=O)N(CCc2ccc(Cl)cc2)C1 (stereo unspecified) | inactive | – |
| CC1CCCCN1S(=O)(=O)CCNC(=O)c1ccccc1 (stereo unspecified) | inactive | – |
| COc1ccccc1Nc1nc(N)nc(CSC(=S)N2CCOCC2)n1 | inactive | – |
| Cn1c(Nc2cccc(Cl)c2)nc2ccccc21 | inactive | – |
| COc1ccc(S(=O)(=O)NCC(=O)NCc2cc(=O)n(C)c(=O)n2C)cc1F | inactive | – |
| O=C(O)C(c1ccccc1)N1C(=O)/C(=C\c2ccc(-c3cccc(Cl)c3)o2)SC1=S (stereo unspecified) | inactive | – |
| CC(C)N(Cc1ccccc1)C(=O)COC(=O)c1ccccc1SCC(=O)N1CCCC1 | inactive | – |
| O=C(COC(=O)Cn1[nH]c(=O)c2ccccc2c1=O)Nc1ncc(Cl)cc1Cl | inactive | – |
| CC1=C(C(N)=O)C(c2ccc(F)cc2)n2nc(CCCO)nc2N1 (stereo unspecified) | inactive | – |
| CCOC(=O)c1c(N)nn(C(=O)c2ccccc2)c1-c1ccccc1 | inactive | – |
| O=C(CNC(=O)c1ccc(Br)o1)NCC1CCCO1 (stereo unspecified) | inactive | – |
| Brc1ccccc1C1N=C(c2ccccc2)NO1 (stereo unspecified) | inactive | – |
| Cc1ccc(N(C(=O)CC2NC(=O)NC2=O)C2(C(=O)NC3CCCC3)CCCCC2)cc1 (stereo unspecified) | inactive | – |
